# PubChem BioAssay (Tox21)
# “And” between values parts separate entries of the source, which are not always exact repeats. Identical values can stand only once. Records with an inconclusive call do not appear. Unmarked numbers belong to inactive results. The source made the active and inactive calls. Calls come from the whole dose curve; as a rule, active = well fitted cell-killing curve with a large enough effect in the repeat runs; inconclusive = weak or mixed curves, or effect the other way; inactive = flat fitted curve, though single readings scatter.
# Test: qHTS RealTime-Glo MT Cell Viability Assay in HEK293 cells - 8 hour (AID 1224887); note: nearly all actives have a fitted effect of over 50% in size; for activity change, negative = cytotoxicity: top concentration of the series differs between compounds
# Settings: RealTime-Glo luminescence; series mostly up to 76.8 µM; activity change, negative = cytotoxicity: at the top concentration
# Text: U.S. Tox21 Program National Center for Advancing Translational Sciences [NCATS] NIH Chemical Genomics Center [NCGC] U.S. Environmental Protection Agency [EPA] National Institutes of Environmental Health Sciences [NIEHS] National Toxicology Program [NTP] U.S. Food and Drug Administration [FDA] Tox21 Assay Overview: Measure of cell viability is critical in the cell-base assay. Analysis of cell viability is necessary for the characterization of cell responses to cytotoxic drugs and environmental stress. A RealTime-Glo MT Cell Viability Assay to monitor cell viability in real time of continues cell culture during 40 hours of compound treatment was used to screen Tox21 10K library compounds in Hek293 cells. The RealTime-Glo MT Cell Viability Assay is a nonlytic, homogeneous, bioluminescent method to measure cell viability in real time using a simple, plate-based method. The assay involves adding NanoLuc luciferase and a cell-permeant prosubstrate to cells in culture. Viable cells reduce the proprietary prosubstrate to generate a substrate for NanoLuc luciferase. This substrate diffuses from cells into the surrounding culture medium, where it is rapidly used by the NanoLuc Enzyme to produce a luminescent signal. The signal correlates with the number of viable cells, making the assay well suited for cytotoxicity studies.
# Tox21 Assay Protocol Summary: The mixture of Hek293 cell suspension and reagents were dispensed at 600cells/6 ul/well in 1536-well tissue culture treated black solid bottom plates using a Multidrop dispenser. After the assay plates were incubated at a 37 C/5% CO2 incubator for 5 hours, 23 nL of compounds dissolved in DMSO, positive and negative controls was transferred to the assay plate by a pintool work station. The plates were incubated at 37 C for 40 hours. The luminescence intensity were measured at 0h, 8h, 16h, 24h, 32h and 40h time points using ViewLux plate reader during compound treatment.
# % is set by controls: 0 for no effect and ±100 for the full control effect; potency is the fitted concentration of half-maximal effect.
Compound,"activity change, negative = cytotoxicity",Potency
CCc1ccccc1N,-7.53%,
CN(C)C(=O)Nc1cccc(OC(=O)NC(C)(C)C)c1,-19.2%,
SCc1ccccc1,2.52%,
CCC[N+](CCC)(CCC)CCC,-0.136%,
Cc1ccccc1,7.12%,
O=C1CC[C@@]2(O)[C@H]3Cc4ccc(O)c5c4[C@@]2(CCN3CC2CC2)[C@H]1O5,-0.0642% [at 35.3 µM],
Cc1cnc(C2=NC(C)(C(C)C)C(=O)N2)c(C(=O)O)c1 (stereo not given),8.13%,
CC1(C)CC(=O)CC(C)(C)N1[O],-4.05%,
C1CS1,0.733%,
CCOP(=S)(OCC)SCSc1cc(Cl)ccc1Cl,-4.62%,
C=CC(C)(CCC=C(C)C)OC(=O)c1ccccc1N (stereo not given),13.1%,
CCCCC1C(=O)NC(=O)N(C2CCCCC2)C1=O (stereo not given),3.64% [at 35.3 µM],
C=CCN1C[C@H](C)N([C@H](c2ccc(C(=O)N(CC)CC)cc2)c2cccc(OC)c2)C[C@H]1C,-19.4% [at 35.3 µM],
CCCC[N+]1(C)[C@@H]2CC(OC(=O)[C@H](CO)c3ccccc3)C[C@H]1[C@@H]1O[C@@H]12 (stereo not given in full),7.2% [at 35.3 µM],
C[N+](C)(C)CCOC(=O)C(O)(c1ccccc1)c1ccccc1,6.98% [at 35.3 µM],
NP(N)(=O)NC(=O)c1ccc(F)cc1,-0.915% [at 35.3 µM],
CCCSP(=S)(OCC)Oc1ccc(SC)cc1 (stereo not given),7.47%,
[Cl-].[Cl-].[Hg+2],,43.5 µM (active) and 3.47 µM (active)
CC(C)C1(C)N=C(c2ncccc2C(=O)O)NC1=O (stereo not given),-0.189%,
COc1cc(CC(C)N)c(OC)cc1Br (stereo not given),-1.14%,

Compound,"activity change, negative = cytotoxicity",Potency
CCOP(=O)(O)C(N)=O,16.8%,
O=P(OCC(Br)CBr)(OCC(Br)CBr)OCC(Br)CBr (stereo not given),,24.9 µM (active)
CC[N+]1(CCOC(=O)C(O)(c2ccccc2)c2ccccc2)CCCCC1,12.1% [at 35.3 µM],
O=C(O)c1ccc(=O)[nH]c1,14.7% [at 35.3 µM],
COc1cc(C[C@@H](C)N)c(OC)cc1Br,-10.9%,
CCCBr,-5.14%,
C[CH2][Hg][S]c1ccccc1C(=O)O,,3.09 µM (active) and 4.25 µM (active)
CCOP(=S)(OCC)Oc1ccc(S(C)=O)cc1 (stereo not given),2.29%,
CCOC(=O)C1OC1(C)c1ccccc1 (stereo not given),,inactive
CC(C)(C)N(NC(=O)c1ccc(Cl)cc1)C(=O)c1ccccc1,-17.1%,
CN1CC[C@]23c4c5ccc(O)c4O[C@H]2[C@@H](O)CC[C@H]3[C@H]1C5,-6.3%,
CC1(C)[C@H](C(=O)O[C@H](C#N)c2cccc(Oc3ccccc3)c2)[C@@H]1C=C(Br)Br,-22.3%,
CC(C)c1ccc(NC(=O)N(C)C)cc1,22.3%,
CCOP(=O)(SC(C)CC)N1CCSC1=O (stereo not given),3.37%,
C=CCc1ccc(OC(=O)Cc2ccccc2)c(OC)c1,-18.6%,
CNC(=O)Oc1cccc(N=CN(C)C)c1,5.49%,
CCN(C(C)=O)c1cccc(-c2ccnc3c(C#N)cnn23)c1,1.04% [at 35.3 µM],
C=CCOCC1CO1 (stereo not given),-5.91%,
CON(C)C(=O)Nc1ccc(Cl)cc1,-1.7%,
CC(Cc1ccccc1)NCc1ccccc1Cl (stereo not given),-15.1% [at 35.3 µM],
